Sampled rows, rich in hits. Any-hit rate of the full collection: about 6.9%.
MCF10A rerep: DNA re-replication induction in MCF 10a cells. MCF 10A DNA re-replication, Hoechst nuclear intensity, 48 h. Potency, µM (titrated, usually from 46.1 µM), most hits filed as activators. actives 2.9% (n = 350,000); further: nearly all actives have a fitted effect of over 50% in size
SW480 rerep: DNA re-replication induction in SW480 cells; SW480 DNA re-replication, Hoechst DNA content imaging, 48 h; Potency, µM (highest dose often 46.1 µM), usual class: activators; actives 1.8% (n = 340,000); AID 624297; further: nearly all actives have a fitted effect of over 55% in size
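Compounds, transferred as 23 nL by pin tool, were incubated with cells for 48 hr; DNA content per nucleus was then quantified by Hoechst staining and fluorescence plate imaging.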
Vif-A3F inh: Vif-A3F binding inhibition; HeLa A3F-eYFP + Vif (tagged APOBEC3F with the HIV-1 protein that degrades it), YFP fluorescence increase; Potency, µM (titrated, usually from 46.1 µM); actives 0.2% (n = 390,000); further: nearly all actives have a fitted effect of over 65% in size
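HeLa cells stably expressing Vif plus C-terminally eYFP-tagged A3F were seeded, incubated overnight at 37 deg C, dosed with compound, incubated overnight again at 37 deg C. Yellow fluorescence (Ex 488/Em 500-530) reported blocked Vif-mediated A3F-eYFP degradation.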
Vif-A3G inh: inhibitors of Vif-APOBEC3G interaction. HeLa A3G-eYFP + Vif (tagged APOBEC3G with the HIV-1 protein that degrades it), YFP fluorescence, overnight. Potency, µM (top dose mostly 46.1 µM), hits mostly inhibitors. actives 0.076% (n = 410,000). AID 602310; further: nearly all actives have a fitted effect of over 60% in size
Target sequence (Q9HC16 whole entry, looked up): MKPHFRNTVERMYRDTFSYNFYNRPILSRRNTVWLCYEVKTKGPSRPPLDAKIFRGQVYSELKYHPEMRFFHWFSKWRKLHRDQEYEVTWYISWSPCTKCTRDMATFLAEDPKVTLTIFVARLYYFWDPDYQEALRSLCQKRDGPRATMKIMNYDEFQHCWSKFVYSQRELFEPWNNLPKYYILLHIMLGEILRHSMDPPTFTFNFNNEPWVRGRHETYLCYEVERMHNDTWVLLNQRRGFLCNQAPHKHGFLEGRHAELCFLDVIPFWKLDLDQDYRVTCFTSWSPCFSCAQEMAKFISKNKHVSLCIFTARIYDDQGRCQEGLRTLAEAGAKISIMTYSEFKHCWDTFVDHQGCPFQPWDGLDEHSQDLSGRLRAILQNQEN
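Read-out is eYFP fluorescence (Ex 488/Em 500-530) from Vif-expressing HeLa A3G-eYFP cells; more signal means A3G escaped Vif-mediated degradation. Cells plated overnight, compound pinned in, incubated overnight at 37 deg C.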
IL1B secr inh: inflammasome signaling inhibition, IL-1 beta readout | THP-1 LPS/ATP IL-1B secretion, AlphaLISA, 16 h; hits give low values | activity change, % at 57.5 µM | actives 4.7% (n = 360,000); in the data active means activity change below about -50%; inconclusive means mostly about -30% to -49%
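THP-1 cells pretreated 1 hr with compounds (up to 57.5 uM final), then stimulated with LPS (250 ng/mL final) plus ATP (1.25 mM final); secreted IL-1B measured by AlphaLISA after 16 hr, decreased signal indicating inhibition.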
Giardia killer: kills Giardia lamblia; actives 0.15% (n = 340,000); activity change, % at 7.66 µM, hits read low; Giardia lamblia trophozoite viability; AID 540267; in the data active means activity change below about -80%; inconclusive means between about -30% and that limit;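 further: parasites exposed to compound for two days anaerobically before the ATP read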
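ATP-content bioluminescence gauges trophozoite survival. Cells (100/well) receive compound and incubate anaerobically for 48 hrs at 37 deg C; detection reagent follows for 15-30 min at room temperature.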
Each line names hits and unclear results; the compound was inactive in the other large screens. Unless noted, the call rests on the fitted dose curve; in most records, active means well fitted curve in the direction sought with a large enough effect; inconclusive means small, poorly fitted or top-dose-only effect, or another doubt; inactive means no such curve, though single readings can be large; an effect the other way counts as inactive or inconclusive.

CCC1CC=CC2C1C(=O)N(Cc1ccccc1)C2c1ccc2ccccc2c1 (centres undefined)	none (no result: MCF10A rerep, SW480 rerep, Vif-A3F inh, IL1B secr inh)
COc1cc(C(=O)Nc2ccccc2C(=O)Nc2ccccn2)cc(OC)c1OC	MCF10A rerep inconclusive, SW480 rerep 23µM
Cc1c(C(=O)O)sc2nc(/C=C/c3ccccc3OC(F)F)[nH]c(=O)c12	MCF10A rerep 26µM, SW480 rerep 23µM
COc1cc2[nH]c(=O)n(CCCC(=O)NCc3ccccc3Cl)c(=O)c2cc1OC	none (no result: MCF10A rerep, SW480 rerep, IL1B secr inh, Giardia killer)
CCOC(=O)N1CCc2c(sc3c2c(=O)n(Cc2ccccc2)c(=O)n3CC(=O)Nc2ccc(C)c(C)c2)C1	none (no result: MCF10A rerep, SW480 rerep, IL1B secr inh, Giardia killer)
Cc1ccc(C)n1-c1ccc(NC(=O)c2ccccc2)cc1	MCF10A rerep inconclusive, SW480 rerep inconclusive, IL1B secr inh -53.0
O=C(N/N=C/c1cccc2ccccc12)c1n[nH]c2c1CCCC2	MCF10A rerep inconclusive, SW480 rerep 5.8µM, Vif-A3G inh inconclusive
Cc1ccc2[nH]c(=O)c(CN(CCO)Cc3nnnn3Cc3ccccc3)cc2c1	none (no result: MCF10A rerep, SW480 rerep, Vif-A3F inh, IL1B secr inh)
Clc1ccc(CNCCC2=CCCCC2)cc1	IL1B secr inh -76
Cc1cc(NC(=O)Nc2ccc(Cl)c(Cl)c2)no1	none
CCOc1ccc2cc(C#N)c(SCC(=O)OCc3ccccc3)nc2c1	none (no result: MCF10A rerep, SW480 rerep, Vif-A3F inh, IL1B secr inh)
Cc1[nH]c2ccccc2c1/C=N/Nc1nc2ccccc2[nH]1	MCF10A rerep inconclusive, Vif-A3G inh inconclusive, IL1B secr inh -105
CCOc1ccc(N(C)S(=O)(=O)c2cc(-c3cc(C)no3)ccc2CC)cc1	MCF10A rerep inconclusive
CCOC(=O)[C@H]1[C@H]2COc3ccccc3[C@@H]2N2C(=O)c3ccc(Cl)cc3NC(=O)[C@@]12C	IL1B secr inh -67
O=C(COC(=O)CCC1CCCC1)Nc1ccc(Cl)cc1F	SW480 rerep 23µM
CCCc1ccc(Oc2cn[nH]c2-c2ccc(O)c(C)c2O)cc1	MCF10A rerep inconclusive, IL1B secr inh -64
Cc1nnc2ccc(-c3cccc(NS(=O)(=O)c4ccccc4Cl)c3)nn12	MCF10A rerep inconclusive, Vif-A3F inh inconclusive
COc1ccc(C2N(c3ccc4c(c3)OCCO4)C(=O)C2(F)F)cc1OC (centres undefined)	SW480 rerep inconclusive, IL1B secr inh -79
CCOC(=O)C1CCN(C(=O)c2nn(-c3ccc(OC)c(Cl)c3)c(=O)c3c2c2ccccc2n3C)CC1	none (no result: MCF10A rerep, SW480 rerep, IL1B secr inh, Giardia killer)
NC(=O)c1ccccc1OCC(=O)c1ccc(Cl)cc1	IL1B secr inh -57
O=C(COc1ccc(S(=O)(=O)NC2CCCCC2)cc1Cl)Nc1ccc2c(c1)OCO2	MCF10A rerep inconclusive, IL1B secr inh -59
COc1ccccc1CN(C)C(=O)c1cccc(S(=O)(=O)N2CCN(Cc3ccccc3)CC2)c1	IL1B secr inh -54
Cn1cnc([N+](=O)[O-])c1Oc1cccc(O)c1	MCF10A rerep inconclusive, IL1B secr inh -105
Cc1nn(S(=O)(=O)c2ccc(C(C)C)cc2)c(C)c1S(=O)(=O)N1CCCCC1	none (no result: MCF10A rerep, SW480 rerep, IL1B secr inh, Giardia killer)
O=C(Nc1cccc2ncccc12)c1ccc(Br)c([N+](=O)[O-])c1	IL1B secr inh -108
C[C@]12c3[nH]c4cc(-c5ccco5)ccc4c3CCN1C(=O)[C@@H](CC(=O)NCc1cccc(C(F)(F)F)c1)C[C@@H]2C(=O)N1CCCCC1	SW480 rerep inconclusive, IL1B secr inh -60.1
CCC(=O)N1c2ccccc2CC1C(=O)NCCc1ccc(OC)c(OC)c1 (centres undefined)	none (no result: MCF10A rerep, SW480 rerep, IL1B secr inh, Giardia killer)
COc1ccc(N2CCN(C(=O)CSc3nc(-c4ccc(C(C)C)cc4)no3)CC2)cc1	none (no result: MCF10A rerep, SW480 rerep, IL1B secr inh, Giardia killer)
CC(=O)Nc1c(-c2ccccc2)nc2cc(C)ccn12	MCF10A rerep inconclusive
COc1ccc(NC(=O)c2ccc3c(=O)n4nc(Nc5cc(C)ccc5C)sc4nc3c2)cc1	none (no result: MCF10A rerep, SW480 rerep, IL1B secr inh, Giardia killer)
CCOC(=O)c1ccc(Nc2nnc(C(C)(C)C)c(=O)[nH]2)cc1	MCF10A rerep inconclusive, SW480 rerep inconclusive, IL1B secr inh -91

High-throughput results as filed in PubChem.
